# Screens from PubChem.
# Hits are enriched below; roughly 12% of the tested compounds scored in any of these assays.
# PLK1 PBD block = PLK1 (human) polo-box domain binding inhibition | P53350 | Plk1 PBD binding of FITC phosphopeptide, fluorescence polarization | Potency, µM, inactives show max response, negative = inhibition, actives largely listed as inhibitors | actives 2.8% (n = 360,000) | AID 720504; further: potency means the concentration at half of the fitted maximal effect; series mostly up to about 57 µM; on the % scale 0 is the no-effect control and ±100 the full control effect; nearly all actives have a fitted effect of over 65% in size
# PI5P4K alpha inh = inhibitors of human PI5P4K alpha; actives 1.2% (n = 330,000); PI5P4Kalpha enzyme, ADP-Glo luminescence, 60 min; active compounds read low; max response, %; active means max response of -50% or lower; inconclusive means between -30% and -50%; inactive means -30% or higher; further: value at the top dose of about 77 µM; on the % scale 0 is the no-effect control and ±100 the full control effect
#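 Compounds were pin-transferred onto PI5P4Kalpha and substrate in HEPES pH 7.4 buffer with EGTA, CHAPS and 5% DMSO. ATP (5 microM final) started the reaction, which ran 60 minutes at room temperature before ADP-Glo detection.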
# JMJD2A Tudor = inhibitors of human JMJD2A Tudor domain; actives 4.4% (n = 390,000); O75164; Potency, µM (highest dose often 114 µM), inactives show at the highest dose activity change, negative = inhibition, actives largely listed as inhibitors; AID 504339; AlphaScreen JMJD2A-Tudor / H3K4me3 peptide binding; further: potency means the concentration at half of the fitted maximal effect; on the % scale 0 is the no-effect control and ±100 the full control effect; nearly all actives have a fitted effect of over 50% in size
# Target sequence (O75164 whole entry, looked up, the tested form may be a part): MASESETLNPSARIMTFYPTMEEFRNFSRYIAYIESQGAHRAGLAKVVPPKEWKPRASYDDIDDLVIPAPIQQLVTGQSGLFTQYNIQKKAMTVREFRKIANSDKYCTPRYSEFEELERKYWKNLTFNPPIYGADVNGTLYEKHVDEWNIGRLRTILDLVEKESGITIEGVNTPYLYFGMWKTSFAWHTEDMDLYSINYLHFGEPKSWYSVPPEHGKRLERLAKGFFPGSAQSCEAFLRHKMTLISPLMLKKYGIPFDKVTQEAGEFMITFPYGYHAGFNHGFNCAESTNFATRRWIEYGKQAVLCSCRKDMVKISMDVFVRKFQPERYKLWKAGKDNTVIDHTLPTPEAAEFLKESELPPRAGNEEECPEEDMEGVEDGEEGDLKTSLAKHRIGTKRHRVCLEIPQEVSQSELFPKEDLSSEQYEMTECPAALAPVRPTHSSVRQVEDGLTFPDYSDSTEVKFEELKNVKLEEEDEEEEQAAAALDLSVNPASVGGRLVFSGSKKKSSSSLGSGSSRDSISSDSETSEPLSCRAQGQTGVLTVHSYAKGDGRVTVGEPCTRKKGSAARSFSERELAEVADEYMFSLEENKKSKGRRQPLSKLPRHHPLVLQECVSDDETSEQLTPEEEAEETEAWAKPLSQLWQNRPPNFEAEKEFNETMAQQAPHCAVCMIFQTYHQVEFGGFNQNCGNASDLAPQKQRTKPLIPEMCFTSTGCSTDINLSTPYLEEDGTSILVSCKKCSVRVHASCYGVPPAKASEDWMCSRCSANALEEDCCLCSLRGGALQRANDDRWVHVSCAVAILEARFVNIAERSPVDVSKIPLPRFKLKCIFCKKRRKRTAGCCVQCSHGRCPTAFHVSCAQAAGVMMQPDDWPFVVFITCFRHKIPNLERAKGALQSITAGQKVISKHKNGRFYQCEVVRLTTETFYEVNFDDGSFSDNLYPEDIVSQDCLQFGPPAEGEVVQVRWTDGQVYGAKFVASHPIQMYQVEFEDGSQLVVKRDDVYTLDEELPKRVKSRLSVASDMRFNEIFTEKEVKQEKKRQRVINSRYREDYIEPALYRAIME
# HP1b chromo inh = blocks HP1-beta chromodomain binding to methylated histone tails. actives 0.56% (n = 390,000). Potency, µM (series often up to 114 µM), for the others: top-dose activity change, negative = inhibition, usual class: inhibitors. P83916. AID 540317. AlphaScreen HP1-beta / biotin-H3K9me3 peptide binding; further: potency means the concentration at half of the fitted maximal effect; nearly all actives have a fitted effect of over 70% in size
#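 HP1-beta protein (50 nM final) preincubated 30 min at room temperature with biotinylated H3(1-18)K9me3 peptide (50 nM) in PBS pH 7.4, 0.01% Tween-20, then compound added for 30 min. AlphaScreen streptavidin donor/nickel chelate acceptor beads (10 ug/mL final), 30 min dark, luminescence read.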
# G9a block = inhibitors of human histone lysine methyltransferase G9a | actives 8.8% (n = 350,000) | Q96KQ7 | G9a H3K9 monomethylation, AlphaScreen, 2 h | AID 504332 | Potency, µM (highest dose often 102 µM), without a hit: at the highest dose activity, negative = inhibition, most hits filed as inhibitors; further: potency means the concentration at half of the fitted maximal effect; on the % scale 0 is the no-effect control and ±100 the full control effect; nearly all actives have a fitted effect of over 75% in size
#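 G9a (20 nM) was preincubated 15 min with compound, then reacted 2 h at room temperature with 500 nM biotin-H3K9 peptide and 20 µM SAM. Monomethyl-H3K9 detected by AlphaScreen using anti-H3K9me1 antibody.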
# BAZ2B block = BAZ2B (human) inhibition | Q9UIF8 | AlphaScreen BAZ2B-H3K14Ac peptide displacement | Potency, µM (highest dose often 114 µM), without a hit: top-dose activity change, negative = inhibition, most hits filed as inhibitors | actives 4.4% (n = 360,000) | AID 504333; further: potency means the concentration at half of the fitted maximal effect; on the % scale 0 is the no-effect control and ±100 the full control effect; nearly all actives have a fitted effect of over 60% in size
#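 Complex of BAZ2B and biotin-H3K14Ac (50 nM apiece) forms over 30 min at RT, then faces library compounds up to 110 uM for another 30 min; AlphaScreen beads added, 20 min dark incubation, luminescence read.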
# Numbers without * were called inactive; ? = inconclusive; . = no result shown; [ ] = another dose, or the depositor's remark. Unless noted, the call rests on the fitted dose curve; in most records, active means well fitted curve in the direction sought with a large enough effect; inconclusive means small, poorly fitted or top-dose-only effect, or another doubt; inactive means no such curve, though single readings can be large; an effect the other way counts as inactive or inconclusive.
SMILES,PLK1 PBD block,PI5P4K alpha inh,JMJD2A Tudor,HP1b chromo inh,G9a block,BAZ2B block
O=[N+]([O-])c1cc(CN2CCCC2)ccc1Sc1ccc(Cl)cc1,2%,15,35µM*,40µM*,35µM*,40µM*
COC(=O)c1sc2cccc(F)c2c1S(=O)(=O)Nc1cc(C)c(Cl)cc1OC,.,.,-15%,45%,2%[59 µM],-17%
CCCCNC(=O)c1c(N)n(/N=C/c2ccccn2)c2nc3ccccc3nc12,.,.,.,.,-30%,-14%
CCCCC/C=C\C/C=C\C/C=C\C=C\C(=O)CCCC(=O)O,.,.,.,.,34%[59 µM],.
O=C1CCCC2=C1C1(CCSC1)N=C(Nc1nc3ccccc3o1)N2 (stereo not drawn),.,.,-2%,.,.,.
CN(C)C=C1C(=O)c2ccccc2C1=O,0%,0,-7%,34%,?,-2%
O=c1cc(-c2ccc(O)cc2)oc2cc(O)ccc12,.,.,.,.,-12%[2.33 µM],.
COc1cccc(-c2nc(CS(=O)CC(=O)NCCCOC(C)C)c(C)o2)c1 (stereo not drawn),-5%,11,-12%,52%,45µM*,10%
OC1CCN(Cc2ccc(OCc3ccccc3)cc2)CC1,-14%,3,-16%,13%,-10%[0.501 µM],7%
COc1cccc(N2CCN(c3ccc4nnc(CCC(=O)N5CCC(C)CC5)n4n3)CC2)c1,24µM*,-9,?,0%,-22%,-23%
CCn1c(SCC(=O)OC)nc2cc(S(=O)(=O)N3CCOCC3)ccc21,0%,-3,-4%,36%,-30%[59 µM],0%
Cc1ccccc1/C=C1\C(=O)Nc2ccc(F)cc21,-6%,5,-33%,37%,-4%,?
CCOC(=O)c1[nH]c(CN2CCN(c3ccc(OC)cc3)CC2)c(C(=O)OCC)c1C,-2%,-2,50µM*,45µM*,22µM*,14µM*
COc1ccc2[nH]c(C)c(CCNc3ccc(C(F)(F)F)cc3[N+](=O)[O-])c2c1,-8%,11,22µM*,?,11µM*,28µM*
O=C(CCNC(=O)c1ccc(Br)cc1)Nc1cccc(S(=O)(=O)N2CCCC2)c1,-1%,-2,-21%,2%,45µM*,-1%
Cc1cc(C)c(NC(=O)CSc2nnc(Cc3cccn3C)n2-c2ccc(F)cc2)c(C)c1,-9%,.,?,-17%,45µM*,?
Oc1c(Br)cc(Cl)cc1C=Nc1ccc(N2CCOCC2)cc1,-19%,-2,-19%,33%,?,-13%
CN(C)c1ccc(C(=O)/C=C/c2ccco2)cc1,-15%,?,-30%,-50%,13µM*,50µM*
C/C=C/c1ccc(OCCCCN2CCN(CC)CC2)c(OC)c1,-11%,-9,20µM*,?,.,25µM*
COc1ccc(C(=O)Nc2ccc3c(c2)OCO3)cc1S(=O)(=O)N1CCOCC1,8%,-10,.,.,.,.
CCOC(=O)c1cccc(NC(=O)CCc2nnc3ccc(N4CCN(C)CC4)nn23)c1,24µM*,2,-32%,20%,9%,-2%
Cc1ccc(Nc2c(-c3ccc(N4CCOCC4)cc3)nc3c(C)cccn23)cc1,.,.,?,10%,?,3%
CCN(CC)S(=O)(=O)c1cccc(C(=O)N/N=C/c2ccc(O)c(O)c2O)c1,8.4µM*,-70*,?,?,1.8µM*,40µM*
CCC(=O)NC(C)c1cc(Cl)c2ccccc2c1O (stereo not drawn),.,.,1%,41%,9%[0.501 µM],-2%
COc1cccc(/C=C2\SC(=S)N(CCCC(=O)N3CCCCC3CCO)C2=O)c1 (stereo not drawn),0%,2,20µM*,-36%[57 µM],?,25µM*
SMILES,PLK1 PBD block,PI5P4K alpha inh,JMJD2A Tudor,HP1b chromo inh,G9a block,BAZ2B block
CCC1(OC(=O)CN(C)C)C(=O)OCc2c1cc1n(c2=O)Cc2cc3c(N)cccc3nc2-1 (stereo not drawn),1%,-2,16µM*,-10%,.,.
COCCn1cc(-c2csc(N)n2)c2ccccc21,30µM*,-9,?,0%,.,?
Cc1nnc(SCC(=O)Nc2nccs2)o1,1%,0,-2%,59%,33%,-2%
O=C(Nc1ccccc1Cl)C1CCN(c2nc3ccccc3nc2C(F)(F)F)CC1,.,.,-6%,21%,2%[59 µM],1%
Cc1[nH]n(-c2ccccc2)c(=O)c1C(=O)c1ccc(Cl)cc1,-2%,-1,50µM*,-10%,.,-13%
O=C(CSc1nc2c(cnn2-c2ccccc2)c(=O)[nH]1)N1N=C(c2cccs2)CC1c1ccc(F)cc1 (stereo not drawn),?,12,-11%,7%,28µM*,-26%
COc1ccc(N2CCN(C(=O)COC(=O)CCOc3cc(C)ccc3C)CC2)cc1,-4%,12,-10%,-36%,10µM*,-26%
Cc1ccc(/C=N\NC(=O)CCc2n[nH]c(=O)[nH]c2=O)o1,17µM*,-26,16µM*,5%,-42%,3%
CCOC(=O)C1CCCN(Cc2cc(Br)c(OC)cc2OC)C1 (stereo not drawn),-3%,.,2.8µM*,?,?,50µM*
O=C(CCC(=O)Nc1nnc(C2CCCCC2)s1)NCc1ccc(F)cc1,-9%,0,-4%,29%,-21%,-4%
Cc1nc2ccccc2n1Cc1n[nH]c(=S)n1-c1ccc(Cl)cc1,-16%,-4,-7%,46%,?,2%
Clc1cc(Br)ccc1OCCOCCN1CCOCC1,-1%,-4,7.1µM*,-22%,?,?
COC(=O)c1ccc(C2C(C(=O)c3cc4ccccc4o3)=C(O)C(=O)N2CCN2CCOCC2)cc1 (stereo not drawn),-15%,1,0%,32%,?,-16%
CNC(=O)NC(=O)C(c1ccccc1)N(C)CC1COc2ccccc2O1 (stereo not drawn),-1%,0,-13%,8%,13%,-7%
COc1ccc(CN(Cc2ccccn2)S(=O)(=O)c2ccc(-n3cnnn3)c(OC)c2)cc1,-4%,.,-13%,30%,50µM*,-33%
CNc1cc2c(cc1S(=O)(=O)Nc1ccc(C)c(C)c1)CCC(=O)N2,.,.,-17%,.,.,.
Cc1cc(=O)oc2cc(OCC(=O)N3CCOCC3)ccc12,27µM*,-22,79µM*,-42%,7.1µM*,-5%
Cc1ccc(NC(=O)C2CC(=O)N(c3ccccc3Cl)C2)cc1S(=O)(=O)N1CCOCC1 (stereo not drawn),1%,2,-4%,28%,.,.
COc1ccc(-c2c(C#N)c(N)nc3sc(C(=O)c4ccccc4)c(N)c23)cc1,-19%,-25,15%,86%,50µM*,23%
O=C(CC[C@H]1O[C@@H](n2cnc3c(NC(=O)c4ccccc4)ncnc32)[C@H](O)[C@@H]1O)N[C@@H](CO)Cc1c[nH]c2ccccc12,-2%,-7,.,.,.,.
